Activity calls are given as the source filed them. The calls were made as follows: active = hit-call score of the fitted dose curve at least 0.9, where 1 is the maximum; inactive = score below 0.9.
Read-out: Monocyte Chemoattractant Protein-1 (MCP1), CCL2 (gene 6347)
Experiment: BSK_LPS_MCP1: BioMAP Diversity Plus: LPS Assay for Monocyte Chemoattractant Protein-1 (MCP1) Biomarker Activity (AID 2283081);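 as to AC50: secreted MCP-1 protein quantified by ELISA in culture supernatant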
Details: primary human HUVEC with PBMC; actives raise or lower the signal
In short: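 LPS-stimulated HUVEC/PBMC co-culture; chemical, 24 h; MCP-1 by ELISA; bidirectional fit vs DMSO; cytotoxicity via SRB (0.1% stain, 10% TCA fix, 560 nm) in parallel wells.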

Compound	outcome	AC50
O=C(O)CC(O)(CC(=O)O)C(=O)O	inactive	
COc1ccc(OC(F)(F)F)cc1CN[C@H]1CCCN[C@H]1c1ccccc1		7.98 µM (active)
CS(=O)(=O)c1ccc([C@@H](C[C@H]2CCC(=O)C2)C(=O)Nc2cnccn2)cc1Cl	inactive	
O=C1c2c(O)cccc2Cc2cccc(O)c21	inactive	
Cc1c(C)c2c(c(C)c1O)CCC(C)(COc1ccc(CC3SC(=O)NC3=O)cc1)O2 (stereo not given)		30.8 µM (active)
CCCCC(CC)COC(=O)CCCCCCCC(=O)OCC(CC)CCCC (stereo not given)	inactive	
C#CC(O)C(CC)CCCC (stereo not given)	inactive	
NCCOCCOCCN	inactive	
COC(=O)[C@H]1[C@H]2C[C@@H]3c4[nH]c5cc(OC)ccc5c4CCN3C[C@H]2C[C@@H](OC(=O)c2cc(OC)c(OC)c(OC)c2)[C@@H]1OC		18.6 µM (active)
COC(=O)CCC(=O)OC	inactive	
CC(=O)O	inactive	
CC(=O)CC(c1ccccc1)c1c(O)c2ccccc2oc1=O (stereo not given)	inactive	
CC(=O)O[C@]1(C(C)=O)CC[C@H]2[C@@H]3C=C(Cl)C4=CC(=O)[C@@H]5C[C@@H]5[C@]4(C)[C@H]3CC[C@@]21C	inactive	
c1ccc2occc2c1	inactive	
NC1CCCCC1	inactive	
NC(=Nc1ccccc1)Nc1ccccc1	inactive	
CCCCC(CC)COP(=O)(OCC(CC)CCCC)OCC(CC)CCCC (stereo not given)	inactive	
O=C(N[C@@H](c1ccccc1)[C@@H]1CCCCN1)c1cccc(C(F)(F)F)c1Cl		22.7 µM (active)
Oc1ccccc1O	inactive	
CC(=O)[C@@]1(O)CC[C@H]2[C@@H]3CCC4=CC(=O)CC[C@]4(C)[C@H]3CC[C@@]21C	inactive	

From PubChem BioAssay (EPA / NIEHS)
